HCMV inh = qHTS Assay for inhibitors of the human cytomegalovirus (HCMV); HFF cells, HCMV-luciferase reporter, 72 h; active compounds read low; 4.5% of 410,000 active; activity change, negative = inhibition, % at 57.5 µM; AID 1259415, 2018; in the data active means activity change below about -60%; inconclusive means no clear call, values can overlap the other calls; inactive means above about -39%
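Steps: HFFs plated, 16 h 37C; compounds added; HCMV-luciferase added to MOI 1 PFU/cell; 72 h 37C; OneGlo reagent, 5 min room temperature; luminescence read, normalized to controls.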
Vaccinia Venus = qHTS for Stage-Specific Inhibitors of Vaccinia Orthopoxvirus: Venus Reporter Primary qHTS | AID 720580, 2013 | Potency, µM (doses to about 36.5 µM), for the others: at the top dose activity change, negative = inhibition, most hits filed as inhibitors | 0.46% of 330,000 active | Vaccinia virus Venus reporter expression, fluorescence; calls by dose curve; tested in A549 cells; further: potency means the concentration at half of the fitted maximal effect; nearly all actives have a fitted effect of over 30% in size
FMDV inh = High Throughput Screening for Foot and Mouth Disease Virus Antivirals | Potency, µM (top dose mostly 57.9 µM), inactives show top-dose activity change, negative = inhibition, usual class: inhibitors | 1.2% of 410,000 active | FMDV antiviral cell-based qHTS; calls by dose curve; tested in HEK293T cells; further: read-out not given here; potency means the concentration at half of the fitted maximal effect; nearly all actives have a fitted effect of over 45% in size
VACV mCherry inh = qHTS for Stage-Specific Inhibitors of Vaccinia Orthopoxvirus: mCherry Reporter Primary qHTS; Vaccinia virus mCherry reporter infection, fluorescence; Potency, µM (highest dose often 36.5 µM), without a hit: at the top dose activity change, negative = inhibition, most hits filed as inhibitors; 0.63% of 310,000 active; AID 720579, 2013; calls by dose curve; tested in A549 cells; further: potency means the concentration at half of the fitted maximal effect; nearly all actives have a fitted effect of over 35% in size
MARV entry inh = qHTS for inhibitors of binding or entry into cells for Marburg Virus. 1.8% of 300,000 active. Marburg virus pseudotyped entry inhibition, cell reporter. Potency, µM (top dose mostly 37.8 µM), inactives show at the top dose activity change, negative = inhibition, usual class: inhibitors; calls by dose curve; tested in HEK293 cells; further: potency means the concentration at half of the fitted maximal effect
Lassa entry inh = qHTS for Inhibitors of binding or entry into cells for Lassa Virus. Potency, µM (doses to about 37.9 µM), for the others: at the top dose activity change, negative = inhibition, usual class: inhibitors. 1.2% of 300,000 active. Lassa virus pseudotype entry inhibition, cell reporter; calls by dose curve; tested in HEK293 cells; further: potency means the concentration at half of the fitted maximal effect; nearly all actives have a fitted effect of over 50% in size
An asterisk follows results filed as active; i = inactive; ? = inconclusive; nt = no result given; [ ] = dose if it differs, or a comment. Shown are actives, neighbours in structure and some others; about 6.5% of the full set was active somewhere. On the % scale 0 is the no-effect control and ±100 the full control effect.

SMILES | HCMV inh | Vaccinia Venus | FMDV inh | VACV mCherry inh | MARV entry inh | Lassa entry inh
CCc1nc(N)nc(N)c1-c1ccc(N(C)Cc2ccccc2)c([N+](=O)[O-])c1 | -97* | 1µM* | 22µM* | ? | 0.89µM* | ?
CSc1c2c(n(CC3CCCCC3)c1CC(=O)NC1CCCCC1)CCCC2 | nt | nt | nt | nt | 5% | nt
Cn1c(C(=O)Nc2cccc(Cl)c2)cc2c(=O)n(C)c3ccccc3c21 | -9 | -13% | ? | -3% | 6%[46.1 µM] | 4%[46.1 µM]
COc1cccc(C(=O)Nc2c3c(nn2-c2ccc(C)cc2C)CS(=O)(=O)C3)c1OC | -18 | -10% | -3% | -12% | nt | -20%[46.1 µM]
CCCNC(=O)Cn1nc(-c2ccccc2OC)ccc1=O | 2 | -2% | -24% | i | nt | nt
CCOC(=O)c1ccccc1NC(=O)NCc1c(-n2cccc2)sc2c1CCCC2 | -36 | -15% | -8% | -5% | 9%[46.1 µM] | -6%[46.1 µM]
COCCN1C(=O)Cc2c1nc(N)c1c(N)nc(N3CCN(c4ccc(F)cc4)CC3)c(C#N)c21 | ? | nt | -15% | nt | nt | nt
O=C(Nc1ccc2c(c1)OCO2)c1csc([C@H]2C[C@H](O)[C@@H](CO)O2)n1 | -97* | -5% | -3% | 38% | nt | nt
O=S(Cc1ccccc1)CC(O)(c1ccc(Cl)cc1)c1ccc(Cl)cc1 (configuration not stated) | -92* | nt | 8% | nt | ? | -22%
COc1ccc(Cl)cc1NC(=O)NCCN1CCNC1=O | 2 | -10% | -5% | -13% | -17% | ?
CN1CCN(CCNC(=O)c2cnn(-c3ccc(Cl)cc3)c2C2CCN(C(=O)OC(C)(C)C)CC2)CC1 | -18 | -8% | -19% | -16% | nt | -6%[46.1 µM]
O=C(Cn1ncc2c3ccccc3n(Cc3ccccc3)c2c1=O)NCCCN1CCCC1=O | -67* | -7% | -18% | i | 18%[46.1 µM] | -5%[46.1 µM]
Cc1nc(S(=O)(=O)N2CCOCC2)c(C#N)c(C)c1Cl | -105* | -6% | -5% | -17% | -33%[46.1 µM] | -11%
NC[C@@H]1CC[C@@H](N)[C@@H](O[C@H]2[C@H](O)[C@@H](O[C@H]3O[C@H](CO)[C@@H](O)[C@H](N)[C@H]3O)[C@H](N)C[C@@H]2N)O1 | nt | -8% | 2% | -5% | nt | nt
Cc1nn(C)cc1/C=N/NC(=S)Nc1ccc(Cl)cc1Cl | -32 | -13% | -10% | -4% | ? | -2%
COc1cccc(/C=C2\SC(=O)N(CCC(=O)NNC(=O)c3cccc(Cl)c3)C2=O)c1 | 7 | -7% | 12% | i | -18% | 1.6µM*
COc1ccc(C2c3c(-c4ccccc4O)n[nH]c3C(=O)N2Cc2ccco2)cc1 (configuration not stated) | ? | -2% | -3% | -23% | -25% | 0.58µM*
O=C(COc1ccc2ccc(=O)oc2c1)Nc1cccc(S(=O)(=O)N2CCCCC2)c1 | 38 | -7% | 14µM* | -24% | -7% | 6%
Cn1cc([N+](=O)[O-])c(C(=O)Nc2cc(Oc3cccnc3)cc([N+](=O)[O-])c2)n1 | -106* | -14% | ? | i | -30%[46.1 µM] | -21%
CN(C)c1ccc(C(=O)N2CCCC(Cn3cc(C(=O)N4CCCC4)nn3)C2)cc1 (configuration not stated) | nt | -13% | -3% | i | nt | nt
CC(C)[C@H](CO)Nc1nc(NCc2ccc(S(N)(=O)=O)cc2)c2ncn(C(C)C)c2n1 | -96* | ? | -29% | ? | nt | nt
Cc1ccc(C)c(N2CCN(C(=O)CCC(=O)N3CCOc4ccc(Cl)cc43)CC2)c1 | -80* | ? | -28% | ? | nt | nt
O=C(C=Cc1ccccc1Cl)c1ccccc1 | -24 | -4% | 15% | -8% | ? | 1%[46.1 µM]
COCCNC(=S)N/N=C(\C)c1ccc(Cl)s1 | -29 | -24% | 0% | 8.9µM* | 6%[46.1 µM] | -10%
COc1ccc([C@]23Cc4c(ccc5ccccc45)[C@H](O2)C2=C(CCCC2=O)O3)cc1 | nt | nt | nt | nt | -21%[14.2 µM] | nt
Cc1cc(C)c(NC(=O)Cn2c(=O)n(CCc3ccccc3)c(=O)c3ccccc32)c(C)c1 | 16 | -11% | -4% | -5% | -10%[46.1 µM] | ?
CCOc1cc(C(=O)OCc2cc(=O)n3nc(C4CC4)sc3n2)cc(OCC)c1OCC | 14 | -5% | -28% | 15% | nt | ?
O=C(CN1CCOCC1)Nc1ccccc1Sc1ccccc1 | -14 | -9% | 0% | i | 16%[46.1 µM] | 17%[46.1 µM]

Screening results: PubChem, National Center for Advancing Translational Sciences (NCATS)
